# Screens as filed in PubChem.
# NLRP3 yeast inh: inhibitors of NALP3 inflammasome in yeast. AID 2825. inhibition, % at 10 µM. Yeast reconstituted NLRP3/ASC/caspase-1, beta-gal luminescence, 24 h. 0.39% of 330,000 active;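 active = inhibition of 50% or more; inactive = inhibition below 50%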
# tim23-1 inh: tim23-1 yeast growth inhibition | 1.3% of 330,000 active | inhibition, % at 20 µM | S. cerevisiae tim23-1 growth, BacTiter-Glo luminescence, 24 h;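 active = growth inhibition of the mutant yeast at or above 50%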;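 also: temperature-sensitive mutant grown at 25 °C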
# TIM10 inh: TIM10 yeast growth inhibition | S. cerevisiae TIM10 strain growth, BacTiter-Glo luminescence, 24 h | inhibition, % at 10 µM | 1.4% of 330,000 active;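 active = inhibition of 40% or more at the single tested concentration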;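 also: wild-type TIM10 isogenic control strain grown at permissive 25 °C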
# tim10-1 inh: inhibits growth of tim10-1 mutant yeast; S. cerevisiae tim10-1 ts strain growth, BacTiter-Glo, 24 h; inhibition, % at 20 µM; 2.2% of 330,000 active;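 active = inhibition of at least 40%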;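 also: mutant grown at 25 °C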
# Yeast superoxide: yeast age-related superoxide inhibition as caloric restriction mimetic. S. cerevisiae aged cells, superoxide DHE fluorescence; active compounds read low. superoxide response (% of plate mean), % at 10 µM. 0.18% of 330,000 active. AID 2690;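 active = superoxide response under a set limit, about three screen SD below normal, cut at about 65% in these data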;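 also: yeast aged for seven days with compound at 30 °C before DHE staining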
# NALP3 confirm: NALP3 inhibition confirmation in yeast. 81% of 1,300 active. inhibition, % at 10 µM. yeast expressing human NALP3, luminescence. shares compounds with NLRP3 yeast inh; in the data active = inhibition above about 48%
# Casp1 ASC ctr: caspase-1-ASC yeast counter-screen hit. inhibition, % at 10 µM. AID 488784. shares compounds with NLRP3 yeast inh. yeast expressing Caspase-1-ASC, luminescence counter screen. 66% of 1,000 active
# NALP3 yeast rt: retest-confirmed inhibitor of NALP3 in yeast. inhibition, % at 10 µM. shares compounds with NLRP3 yeast inh. yeast expressing human NALP3, luminescence read-out. 53% of 1,000 active
# tim10-1 conf: tim10-1 yeast growth inhibition, confirmed. shares compounds with tim10-1 inh. S. cerevisiae tim10-1 ts strain growth, BacTiter-Glo, 24 h. inhibition, % at 20 µM. 56% of 7,400 active. AID 463213;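 active = inhibition of yeast growth at or above a set limit in either of two repeat tests at 20 µM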;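 also: tim10-1 mutant grown at permissive 25 °C to find synthetic lethal compounds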
# TIM10 conf: TIM10 yeast growth inhibition, confirmed; 63% of 4,600 active; shares compounds with TIM10 inh; inhibition, % at 10 µM; S. cerevisiae tim10 strain growth, BacTiter-Glo luminescence, 24 h;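 active = inhibition of yeast growth at or above a set limit in either of two replicates at 10 µM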; also: this counterscreen used the strain with wild-type TIM10
# tim23-1 confirm: confirmation of tim23-1 mutant yeast growth inhibitors. S. cerevisiae tim23-1 growth, BacTiter-Glo luminescence, 24 h. inhibition, % at 20 µM. 83% of 4,400 active. shares compounds with tim23-1 inh. AID 463218;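 active = inhibition above about 39% in either of two replicate wells at 20 µM, limit read from the data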;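 also: temperature-sensitive tim23-1 mutant grown at 25 °C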
# A number is an active result; – = inactive; · = no result shown. Rows were chosen to be rich in hits. Some 3.8% of all compounds tested hit in one or more screens of this group. Rule as the data show it, unless noted: active = inhibition above about 50%; inactive = the rest.
SMILES,NLRP3 yeast inh,tim23-1 inh,TIM10 inh,tim10-1 inh,Yeast superoxide,NALP3 confirm,Casp1 ASC ctr,NALP3 yeast rt,tim10-1 conf,TIM10 conf,tim23-1 confirm
O=C(NCCCc1ccccc1)c1c(O)nc2sccn2c1=O,63.4,70.1,–,–,–,77.4,–,59.0,·,·,54.0
O=C(Nc1csc(Cl)c1)c1ccccc1,80.5,55.5,43.2,–,–,80.9,86.0,78.6,·,41.2,68.8
COC(=O)c1cc(C(=O)c2c(C)cc3ccccn23)cc([N+](=O)[O-])c1,–,–,–,–,–,·,·,·,·,·,·
O=C(Nc1cccc(Cl)c1)C1CCCCC1,50.5,66.5,–,–,–,54.9,–,–,·,·,69.3
Oc1cccc(NC(=S)Nc2ccc(SC(F)F)cc2)c1,–,–,–,–,–,·,·,·,·,·,·
CS(=O)(=O)N1CCN(C(=O)NC2CCCCC2)CC1,–,–,–,–,–,·,·,·,·,·,·
Cc1ccc(CNC(=O)CCc2nnc3ccc(N4CCC5(CC4)OCCO5)nn23)cc1,–,–,–,–,–,·,·,·,·,·,·
C#CCn1c(S(=O)(=O)Cc2ccc(F)cc2)nc(-c2ccccc2)c1-c1ccccc1,–,–,–,–,–,·,·,·,·,·,·
CSc1nc2cc(Oc3cccc(Cl)c3Cl)c(Cl)cc2[nH]1,82.9,74.5,55.2,53.0,–,90.9,96.5,95.3,50.8,65.3,–
CCCC(O)(CCC)C(=O)NNc1ccc(C)cc1,–,–,–,–,–,·,·,·,·,·,·
CC(C)c1ccc(C(CC(=O)O)NC(=O)c2cccs2)cc1 (stereo unspecified),–,–,–,–,–,·,·,·,·,·,·
C=C(C)COc1ccc2c(C)c(CC(=O)OC)c(=O)oc2c1C,66.3,61.5,86.5,80.4,–,77.9,83.0,79.8,75.7,87.5,64.8
CC1CC1C(=O)N(C)CC(=O)Nc1ccccc1Br (stereo unspecified),–,–,–,–,–,·,·,·,·,·,·
O=C(NCCC1=CCCCC1)c1c(O)nc2sccn2c1=O,66.7,74.9,–,42.3,–,78.7,–,55.8,–,·,61.6
CC1=NN(C(=O)c2ccoc2C)C(O)(C(F)(F)F)C1 (stereo unspecified),–,–,–,–,–,·,·,·,·,·,·
CCCCCCCn1c(=O)c(C(=O)OC)c(N)c2ccccc21,68,53,–,–,–,61,93,84,·,·,50
O=C(O)c1cccc(NC(=O)c2ccc3c(c2)C(=O)N(c2cccc([N+](=O)[O-])c2)C3=O)c1,–,–,–,–,–,·,·,·,·,·,·
O=C(/C=C\Nc1ccccn1)c1ccccc1,62.8,51.8,48.3,–,–,46.0,59.4,53.9,·,51.5,79.5
COc1ccc(CNC(=O)C(c2ccncc2)N(C(=O)Cc2cccs2)c2ccc(C)cc2)cc1 (stereo unspecified),–,–,–,–,–,·,·,·,·,·,·
O=C(Nc1ccccc1)C1C(c2ccccc2)C1(Cl)Cl (stereo unspecified),59.0,55.0,–,43.5,–,71.8,64.2,59.8,–,·,47.5
COc1ccccc1N1CC(C(=O)Nc2cc(C(F)(F)F)ccc2N2CCCC2)CC1=O (stereo unspecified),–,–,–,–,–,·,·,·,·,·,·
COc1cccc(NC(=O)c2ccccc2)c1,53.0,56.9,–,–,–,72.0,–,54.1,·,·,63.7
COc1ccc(/C=C/C(=O)Nc2ccc3c(c2)CCC3)cc1OC,59.5,54.0,–,–,–,–,·,·,·,·,54.8
CCN(Cc1ccccc1)C(=O)COC(=O)c1cc(S(=O)(=O)Nc2ccccc2OC)ccc1O,–,–,–,–,–,·,·,·,·,·,·
CC(=O)N1c2ccccc2C2(O)N=C(C)SC12 (stereo unspecified),–,–,–,–,–,·,·,·,·,·,·
SMILES,NLRP3 yeast inh,tim23-1 inh,TIM10 inh,tim10-1 inh,Yeast superoxide,NALP3 confirm,Casp1 ASC ctr,NALP3 yeast rt,tim10-1 conf,TIM10 conf,tim23-1 confirm
Cc1ccc(Nc2c(-c3ccccn3)nc3cc(C)ccn23)cc1,53.4,57.2,–,–,–,62.8,50.5,–,·,·,50.4
O=C(CCN1CCC(c2cccs2)=N1)c1cccs1,90,63,63,41,–,90,96,87,–,69,84
COC(=O)c1ccccc1NC1=C/C(=N\S(=O)(=O)c2ccc(C(=O)O)cc2)c2ccccc2C1=O,51,71,53,54,–,64,84,77,77,65,89
COc1cccc2c1O/C(=N\O)C(C(=O)Nc1cccc(Br)c1)C2 (stereo unspecified),·,·,·,·,–,·,·,·,·,·,·
Cc1csc(=Nc2cccnc2)n1CC1CCCCC1,–,–,–,–,–,–,·,·,·,·,·
O=C(NC(=S)Nc1cnc2ccccc2c1)c1ccccc1,72.7,53.3,50.9,–,–,63.5,65.1,58.9,·,54.2,68.9
COc1ccccc1C(C[N+](=O)[O-])c1c(N)n(C)c(=O)n(C)c1=O (stereo unspecified),77,82,55,57,–,51,75,–,61,64,84
O=C(N/N=C1/SCC(=O)N1Cc1ccco1)c1ccccc1F,–,–,–,–,–,·,·,·,·,·,·
CCN1CCN(C(=O)c2cc(=O)c3cc(C)ccc3o2)CC1,–,–,–,–,–,·,·,·,·,·,·
O=C(C[n+]1ccccc1)N/N=C/c1cc(Br)cc(Br)c1O,78,68,56,–,–,53,87,77,·,68,69
Cc1ccccc1/C=N/Nc1nc2ccccc2[nH]1,–,–,–,–,–,·,·,·,·,·,·
Nc1ccc(-c2nc3ccccc3[nH]2)cc1,–,–,–,–,–,·,·,·,·,·,·
N/N=C1\CCCc2c1[nH]c1ccc([N+](=O)[O-])cc21,–,–,–,–,–,·,·,·,·,·,·
FC(F)(F)Sc1ccc(NC(=S)NCc2ccccc2)cc1,53,52,53,58,–,–,·,·,70,59,53
CCCC1CCC(c2ccc(C(=O)NN)cc2)CC1 (stereo unspecified),51,55,47,–,–,–,·,·,·,32,–
Cc1ccc(-c2csc(NC(=O)/C=C/c3ccco3)c2C(=O)O)cc1,83,79,81,76,–,90,90,84,74,79,89
CC(C)CN(C(=O)CN(C)CC(=O)Nc1ccccc1C#N)c1c(N)n(CC(C)C)c(=O)[nH]c1=O,–,–,–,–,–,·,·,·,·,·,·
O=C(Nc1nsc(-c2ccccc2)n1)c1cccs1,54,68,–,–,–,65,–,–,·,·,53
